According to PubChem BioAssay (NCI):
This is part of a sample that, as a whole, favours compounds with a hit. Of some 79,000 tested, about 15% had one in any assay. Active and inactive are the calls of the source. No stated cut-off is given here; in the data, active means growth inhibition above about 70%; inactive means the rest.

Tests used:
[1] = NCI Yeast Anticancer Drug Screen. Data for the mlh1 strain (AID 171);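 further: 0% = growth of vehicle-treated control cultures of the same strain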; conditions: S. cerevisiae mlh1 strain growth inhibition, active compounds read high
Method in brief: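 Growth of the mutant yeast strain after compound exposure, expressed as inhibition relative to vehicle-only controls.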

[2] = NCI Yeast Anticancer Drug Screen. Data for the sgs1 strain (AID 173);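 further: 0% = growth of vehicle-only control cultures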; conditions: S. cerevisiae sgs1 mutant, active compounds read high
Method in brief: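 Growth of a yeast strain bearing a defined genetic alteration is measured after compound treatment. Inhibition is expressed relative to vehicle-only controls.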

[3] = NCI Yeast Anticancer Drug Screen. Data for the mlh1 rad18 strain (AID 175); conditions: S. cerevisiae mlh1 rad18 strain growth inhibition, active compounds read high
Method in brief: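 Read-out is yeast growth inhibition, calculated against vehicle-only controls. The compound was applied to a strain engineered with DNA damage repair alterations.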

[4] = NCI Yeast Anticancer Drug Screen. Data for the rad18 strain (AID 177); conditions: S. cerevisiae rad18 mutant growth inhibition, active compounds read high
Method in brief: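 Growth of the mutant yeast strain after compound exposure, normalised to vehicle-only cultures.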

[5] = NCI Yeast Anticancer Drug Screen. Data for the rad52 strain (AID 147);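 further: 0% = growth of vehicle-treated control cultures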; conditions: S. cerevisiae rad52 mutant growth inhibition, active compounds read high
Method in brief: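 Compounds are applied to a genetically defined yeast strain lacking normal DNA damage repair, and inhibition of growth is expressed relative to cultures given vehicle only.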

[6] = NCI Yeast Anticancer Drug Screen. Data for the rad50EPP+ strain (AID 151);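 further: 0% = growth of vehicle-treated control cultures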; conditions: S. cerevisiae rad50 mutant strain, active compounds read high
Method in brief: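 Compounds were applied to the rad50EPP+ yeast strain, which bears a defined DNA repair alteration, and growth inhibition was determined relative to vehicle-treated cultures.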

[7] = NCI Yeast Anticancer Drug Screen. Data for the rad50 strain (AID 155);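 further: 0% = growth of vehicle-only cultures of the same strain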; conditions: S. cerevisiae rad50 strain growth inhibition, active compounds read high
Method in brief: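 Yeast carrying a defined DNA repair defect were exposed to test compounds, and growth was compared with vehicle-treated controls to give percent inhibition.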

[8] = NCI Yeast Anticancer Drug Screen. Data for the mec2-1 strain (AID 157); conditions: S. cerevisiae mec2-1 strain, active compounds read high
Method in brief: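 Strain: mec2-1 (DNA repair/cell cycle alteration). Compound exposure, then growth measured; inhibition expressed relative to vehicle.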

[9] = NCI Yeast Anticancer Drug Screen. Data for the rad14 strain (AID 159);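 further: 0% = growth of vehicle-treated control cultures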; conditions: S. cerevisiae rad14 strain growth inhibition, active compounds read high
Method in brief: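 Yeast cells carrying a defined DNA-repair defect were exposed to compounds, and growth inhibition was calculated relative to vehicle-treated control cultures.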

[10] = NCI Yeast Anticancer Drug Screen. Data for the sgs1 mgt1 strain (AID 161);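 further: 0% = growth of cultures given vehicle only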; conditions: S. cerevisiae sgs1 mgt1 strain, active compounds read high
Method in brief: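 Read-out: growth inhibition vs vehicle controls. Cells: mutant yeast strain deficient in DNA damage repair.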

[11] = NCI Yeast Anticancer Drug Screen. Data for the CLN2oe strain (AID 163);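 further: 0% = growth of vehicle-only control cultures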; conditions: S. cerevisiae CLN2oe strain, active compounds read high
Method in brief: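 Growth of a genetically modified yeast strain is measured after compound exposure and compared with cultures given vehicle alone.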

[12] = NCI Yeast Anticancer Drug Screen. Data for the cln2 rad14 strain (AID 165);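 further: 0% = growth equal to vehicle treated cultures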; conditions: S. cerevisiae cln2 rad14 strain, active compounds read high
Method in brief: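 Compounds are applied to the cln2 rad14 yeast strain, and growth is then compared with that of vehicle-treated cultures to give inhibition.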

[13] = NCI Yeast Anticancer Drug Screen. Data for the bub3 strain (AID 167); conditions: S. cerevisiae bub3 mutant strain, active compounds read high
Method in brief: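 Compounds were applied to a genetically altered yeast strain carrying a cell-cycle control defect. Growth inhibition was scored against vehicle-treated controls.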

[14] = NCI Yeast Anticancer Drug Screen. Data for the wt2 strain (AID 169);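 further: 0% = growth of vehicle-treated yeast cultures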; conditions: S. cerevisiae wt2 strain growth inhibition, active compounds read high
Method in brief: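 This strain belongs to a panel of yeast strains with defined genetic alterations in DNA damage repair or cell cycle control. Compounds are applied, and growth inhibition is measured against vehicle-treated cultures.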

[15] = NCI Yeast Anticancer Drug Screen. Data for the mgt1 strain (AID 153); conditions: S. cerevisiae mgt1 mutant growth inhibition, active compounds read high
Method in brief: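 Strain: mgt1 yeast, one of a set carrying defined DNA damage repair or cell cycle control alterations. Compound-treated growth compared with vehicle.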

[16] = at 5.0 µM (retest, dose inferred, filed as 0.5)
[17] = at 50.0 µM (retest, dose inferred, filed as 5.0)

Measured: growth inhibition

Nc1ncc(-c2ccc(Br)cc2)s1
active: [1]; at 33.0 µM 94% | [1]; at 100.0 µM 97% | [2]; at 33.0 µM 92% | [2]; at 100.0 µM 97% | [3]; at 50.0 µM 89.9% | [4]; at 33.0 µM 91% | [4]; at 100.0 µM 97%
inactive: [1]; at 1.2 µM -9% | [1]; at 3.7 µM -14% | [1]; at 11.0 µM -1% | [2]; at 1.2 µM 19% | [2]; at 3.7 µM 26% | [2]; at 11.0 µM 34% | [3]; [16] 39% | [3]; [17] 55% | [4]; at 1.2 µM -29% | [4]; at 3.7 µM -30% | [4]; at 11.0 µM -16%

CCN(CC)CCNc1ccc2ncn3c4cc(OC)c(OC)c(=O)c4c(O)c1c23
inactive: [5]; at 1.2 µM 15% | [5]; at 3.7 µM 14% | [5]; at 11.0 µM 40% | [5]; at 33.0 µM 36% | [5]; at 100.0 µM 59% | [6]; at 1.2 µM 1% | [6]; at 3.7 µM 3% | [6]; at 11.0 µM 11% | [6]; at 33.0 µM 20% | [6]; at 100.0 µM 26% | [7]; at 1.2 µM 5% | [7]; at 3.7 µM 15% | [7]; [16] 2% | [7]; at 11.0 µM 30% | [7]; at 33.0 µM 46% | [7]; [17] -3% | [7]; at 50.0 µM 65.5% | [7]; at 100.0 µM 66% | [8]; at 1.2 µM -2% | [8]; at 3.7 µM -1% | [8]; [16] -3% | [8]; at 11.0 µM 0% | [8]; at 33.0 µM 8% | [8]; [17] -12% | [8]; at 50.0 µM 23.5% | [8]; at 100.0 µM 11% | [9]; at 1.2 µM -1% | [9]; at 3.7 µM 0% | [9]; at 11.0 µM 5% | [9]; at 33.0 µM 4% | [9]; at 100.0 µM 8% | [10]; [16] 10% | [10]; [17] 17% | [10]; at 50.0 µM 12.8% | [11]; at 1.2 µM -6% | [11]; at 3.7 µM -4% | [11]; at 11.0 µM 0% | [11]; at 33.0 µM -2% | [11]; at 100.0 µM 5% | [12]; [16] -5% | [12]; [17] 48% | [12]; at 50.0 µM 26.4% | [13]; at 1.2 µM -1% | [13]; at 3.7 µM -3% | [13]; [16] 11% | [13]; at 11.0 µM 0% | [13]; at 33.0 µM -2% | [13]; [17] 16% | [13]; at 50.0 µM 11.8% | [13]; at 100.0 µM 4% | [14]; at 1.2 µM -3% | [14]; at 3.7 µM 0% | [14]; at 11.0 µM 1% | [14]; at 33.0 µM 1% | [14]; at 100.0 µM 2% | [1]; at 1.2 µM -1% | [1]; at 3.7 µM 0% | [1]; at 11.0 µM 1% | [1]; at 33.0 µM 3% | [1]; at 100.0 µM 7% | [2]; at 1.2 µM 0% | [2]; at 3.7 µM 5% | [2]; at 11.0 µM 3% | [2]; at 33.0 µM 4% | [2]; at 100.0 µM 5% | [3]; [16] 38% | [3]; [17] -10% | [3]; at 50.0 µM 20.3% | [4]; at 1.2 µM -4% | [4]; at 3.7 µM -1% | [4]; at 11.0 µM 5% | [4]; at 33.0 µM -7% | [4]; at 100.0 µM 1%

CNC(=O)OCc1c(COC(=O)NC)c2n(c1C)-c1ccc(OC)cc1CCC2
active: [5]; at 33.0 µM 96% | [5]; at 100.0 µM 99% | [15]; at 33.0 µM 98% | [15]; at 100.0 µM 99% | [7]; at 33.0 µM 95% | [7]; [17] 99% | [7]; at 50.0 µM 85.7% | [7]; at 100.0 µM 99% | [8]; at 33.0 µM 95% | [8]; [17] 99% | [8]; at 50.0 µM 89.1% | [8]; at 100.0 µM 99% | [9]; at 33.0 µM 98% | [9]; at 100.0 µM 100% | [10]; [17] 99% | [10]; at 50.0 µM 90% | [11]; at 33.0 µM 87% | [11]; at 100.0 µM 100% | [12]; [17] 98% | [12]; at 50.0 µM 88.2% | [13]; at 33.0 µM 97% | [13]; [17] 100% | [13]; at 50.0 µM 87.2% | [13]; at 100.0 µM 99% | [14]; at 100.0 µM 98% | [1]; at 33.0 µM 98% | [1]; at 100.0 µM 99% | [2]; at 33.0 µM 95% | [2]; at 100.0 µM 99% | [3]; [17] 98% | [3]; at 50.0 µM 86.9% | [4]; at 33.0 µM 96% | [4]; at 100.0 µM 98%
inactive: [5]; at 1.2 µM -18% | [5]; at 3.7 µM -24% | [5]; at 11.0 µM -20% | [6]; at 1.2 µM -6% | [6]; at 3.7 µM -7% | [6]; at 11.0 µM -8% | [6]; at 33.0 µM 6% | [6]; at 100.0 µM 15% | [15]; at 1.2 µM -32% | [15]; at 3.7 µM -35% | [15]; at 11.0 µM -34% | [7]; at 1.2 µM -35% | [7]; at 3.7 µM -38% | [7]; [16] 25% | [7]; at 11.0 µM -43% | [8]; at 1.2 µM -61% | [8]; at 3.7 µM -29% | [8]; [16] 2% | [8]; at 11.0 µM -52% | [9]; at 1.2 µM -36% | [9]; at 3.7 µM -16% | [9]; at 11.0 µM -23% | [10]; [16] 17% | [11]; at 1.2 µM -12% | [11]; at 3.7 µM -16% | [11]; at 11.0 µM -5% | [12]; [16] 45% | [13]; at 1.2 µM -16% | [13]; at 3.7 µM -26% | [13]; [16] 45% | [13]; at 11.0 µM -30% | [14]; at 1.2 µM 8% | [14]; at 3.7 µM 9% | [14]; at 11.0 µM -7% | [14]; at 33.0 µM 66% | [1]; at 1.2 µM -42% | [1]; at 3.7 µM -31% | [1]; at 11.0 µM -47% | [2]; at 1.2 µM -15% | [2]; at 3.7 µM -15% | [2]; at 11.0 µM -16% | [3]; [16] 17% | [4]; at 1.2 µM -45% | [4]; at 3.7 µM -43% | [4]; at 11.0 µM -48%
